# Assay results taken from PubChem BioAssay (NCATS).
# Inconclusive results are not listed. A call without a number means that no potency is given here. Active and inactive are the calls of the source. The call rests on the fitted dose curve; in most records, active means well fitted curve in the direction sought with a large enough effect; inconclusive means small, poorly fitted or top-dose-only effect, or another doubt; inactive means no such curve, though single readings can be large; an effect the other way counts as inactive or inconclusive.
# Legend:
# [1] = qHTS Assay for Identifying Gametocytocidal Compounds (AID 743244);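 further: actives lower the fluorescent signal which means gametocytes are killed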; details: P. falciparum 3D7 stage III-V gametocytes, alamarBlue, 72 h; max response: active compounds read low
# Summary of the method: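 Stage III-V P. falciparum 3D7 gametocytes, 20,000 per well, were exposed to compounds for 72 h at 37C, 5% CO2. AlamarBlue was then added for 24 h and viability was read as fluorescence at Ex 525/Em 598 nm.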
# [2] = qHTS assay to identify small molecule inhibitors of chordoma cells - UCH-1 (AID 1259355); details: UCH-1 chordoma viability, CellTiter-Glo, 48 h, combination, with auranofin plus four topoisomerase inhibitors; series mostly up to 46.1 µM; further: nearly all actives have a fitted effect of over 55% in size
# Summary of the method: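 Cells (800/well) were seeded and left overnight at 37 C, 5% CO2, then treated with drugs at 15 concentrations plus a combination mix of auranofin, camptothecin, doxorubicin, rubitecan and topotecan. Viability after 48hr was read by CellTiter-Glo luminescence.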
# [3] = qHTS assay to identify small molecule inhibitors of chordoma cells - UCH-2 (AID 1259356); details: UCH-2 chordoma viability, CellTiter-Glo ATP luminescence, 48 h; series mostly up to 46.1 µM
# [4] = P-glycoprotein substrates identified in KB-8-5-11 adenocarcinoma cell line, qHTS therapeutic library screen (AID 1346987); details: KB-8-5-11 (P-gp overexpressing) viability, CellTiter-Glo, 72 h; series mostly up to 44.5 µM; further: nearly all actives have a fitted effect of over 65% in size; further: potency means the concentration at half of the fitted maximal effect
# Summary of the method: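 KB-8-5-11, a colchicine-selected P-gp-overexpressing KB-3-1 subline, was grown without colchicine for the assay. Cells were seeded at 500 cells/well, dosed in concentration-response and incubated 72 h at 37 degree C, 5% CO2. Viability was read by CellTiter-Glo luminescence.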
SMILES,max response [1],Potency [2],Potency [3],Potency [4]
COc1ccc(C(=O)c2ccc(C)cc2)c(O)c1,-6.86% (inactive),inactive,inactive,inactive
C[C@H](N)C(=O)N[C@@H](C)P(=O)(O)O,2.87% (inactive),inactive,inactive,inactive
CCCCCCCCCCCCOCCCN,-2.81% (inactive),inactive,inactive,inactive
CC12CCC(C[N+](C)(CCC[N+](C)(C)C)C1)C2(C)C (centres undefined),-4.18% (inactive),inactive,inactive,inactive
OC1OC[C@@H](O)[C@H](O)[C@@H]1O (some centres undefined),7.58% (inactive),inactive,inactive,inactive
O=C(O)Cc1nn(Cc2ccc(Br)cc2F)c(=O)c2ccccc12,-4.01% (inactive),inactive,inactive,inactive
C[C@@H]1C[C@H]2[C@@H]3CCC4=CC(=O)C=C[C@]4(C)[C@@]3(F)[C@@H](O)C[C@]2(C)[C@@]1(O)C(=O)COC(=O)c1cccc(S(=O)(=O)O)c1,12.5% (inactive),inactive,inactive,inactive
CC1CCCC(C)N1NC(=O)c1ccc(Cl)c(S(N)(=O)=O)c1 (centres undefined),7.73% (inactive),inactive,inactive,inactive
CC(C)OC(=O)Nc1ccc2nc(-c3cscn3)[nH]c2c1,-0.783% (inactive),inactive,inactive,4.61 µM (active)
CC(C)C[C@@H](NC(=O)[C@@H](O)[C@H](N)Cc1ccccc1)C(=O)O,1.84% (inactive),inactive,inactive,inactive
NC[C@H]1O[C@H](O[C@H]2[C@H](O)[C@@H](O[C@H]3O[C@H](CO)[C@@H](O)[C@H](N)[C@H]3O)[C@H](N)C[C@@H]2N)[C@H](O)[C@@H](O)[C@@H]1O,19.4% (inactive),inactive,inactive,inactive
